The values below come from PubChem BioAssay.

The source made the active and inactive calls.

The nature of test [1]: optical density shifts of acrAB sulA E. coli – strain DRC41, OD650, 48 h, E. coli filamentation inducer project, primary screen (AID 1152).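 Note: E. coli MC1000 strain DRC41 lacking acrAB efflux pump and sulA.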 The settings on record: higher = more signal, called active from +8 up or from −8 down.
Test [2] is described as follows: probe aLefty1 binding on compound microarray – biochemical, small-molecule microarray, 635/667 nm fluorescence, primary screen (AID 1153).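 Note: score merges spot fluorescence with signal-to-noise ratio from the scanned slide images.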 The conditions noted are these: higher = more signal.
Test [3] can be described thus: plasmodial surface anion channel blockers, osmotic lysis – cell-based, P. falciparum Indochina, OD700, 1 h, primary screen (AID 1154). The conditions noted are these: P. falciparum Indochina infected RBC osmotic lysis, higher = more signal, called active from +8 up or from −8 down.
Test [4] in a line: plasmodial surface anion channel blockers, osmotic lysis – cell-based, P. falciparum Indochina, OD700, 2 h, primary screen (AID 1155).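 Note: lysis reports solute entry through the parasite surface anion channel PSAC.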 The settings on record: P. falciparum Indochina infected erythrocytes, higher = more signal, called active from +8 up or from −8 down.
A short description of test [5]: changes in parasitized red cell lysis, either direction – P. falciparum Indochina, OD700, 3 h, PSAC antagonist project, primary screen (AID 1156). The settings on record: P. falciparum-infected erythrocytes, osmotic lysis, higher = more signal, called active from +8 up or from −8 down.
A short description of test [6]: plasmodial surface anion channel blockers, osmotic lysis – cell-based, P. falciparum Indochina, OD700, 18 h, primary screen (AID 1157). The settings on record: P. falciparum Indochina infected erythrocytes, osmotic lysis OD700, 18 h; higher = more signal, called active from +8 up or from −8 down.
Test [7] is described as follows: S6 kinase pathway phospho-S6 level changes – cell-based, A549, cytoblot, luminescence, serum-stimulated, primary screen (AID 1158).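 Note: serum-stimulated A549 lung adenocarcinoma cells; signal is phosphorylated S6 detected by cytoblot immunostaining with HRP secondary.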 The settings on record: 5 h, higher = more signal.
Test [8] deals with NADPH oxidase 2 (Homo sapiens) (UniProt P04839). Briefly: compounds shifting NOX2 Amplex Red fluorescence – cell-based, HEK293-NOX2, PMA-stimulated, NOX inhibitor project, primary screen (AID 1159). Note: test concentration not given here. The settings on record: 45 min, higher = more signal, called active from +8 up or from −8 down.
Test [9] deals with NADPH oxidase 4 (Homo sapiens) (UniProt Q9NPH5). Briefly: compounds shifting NOX4 Amplex Red fluorescence – cell-based, HEK293-NOX4, tetracycline-induced, NOX inhibitor project, primary screen (AID 1160). The settings on record: HEK293-NOX4, Amplex Red H2O2 fluorescence, 45 min; higher = more signal, called active from +8 up or from −8 down.
In test [10] the target is NADPH oxidase 5 (Homo sapiens) (UniProt Q96PH1). Nature of the test: compounds shifting NOX5 Amplex Red fluorescence – cell-based, HEK293-NOX5, NOX inhibitor project, primary screen (AID 1161). The conditions noted are these: HEK293-NOX5, ionomycin, 45 min, higher = more signal.
Test [11] is described as follows: compound effects on lung adenocarcinoma cell viability – A549, calcein-AM fluorescence, 48 h, basal, profiling panel (AID 1162). Note: test concentration not given here. The conditions noted are these: higher = more signal.
Test [12] can be described thus: compound effects on differentiated 3T3-L1 adipocyte viability – cell-based, 3T3-L1 adipocytes, calcein-AM fluorescence, 48 h, basal, profiling panel (AID 1163). Note: test concentration not given here. The conditions noted are these: 3T3-L1 adipocytes viability, higher = more signal.
Test [13] in a line: compound effects on hepatocellular carcinoma cell viability – HepG2, calcein-AM fluorescence, 48 h, basal, profiling panel (AID 1164). Note: test concentration not given here. The conditions noted are these: higher = more signal.
Test [14] is described as follows: compound effects on multiple myeloma cell viability – MM1S, calcein-AM fluorescence, 48 h, basal, profiling panel (AID 1165). Note: test concentration not given here. The conditions noted are these: higher = more signal.
Test [15] in a line: calcein-AM signal in unstimulated myeloma cells – cell-based, calcein-AM fluorescence, 48 h, PK04 Diversity Set, profiling panel (AID 1166).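 Note: cells grown under basal conditions without added stimulus; test concentration not given here.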 The conditions noted are these: RPMI8226 myeloma viability, higher = more signal.
Test [16] is described as follows: JC-1 mitochondrial signal, unstimulated HepG2 cells – cell-based, JC-1 fluorescence, 24 h, 100 nL compound, profiling panel (AID 1167). Note: test concentration not given here. The conditions noted are these: HepG2 mitochondrial potential, higher = more signal.
Test [17] in a line: JC-1 mitochondrial signal, unstimulated adipocytes – cell-based, JC-1 fluorescence, 3T3-L1 adipocytes, 24 h, 100 nL compound, profiling panel (AID 1168). Note: test concentration not given here. The conditions noted are these: JC-1 mitochondrial fluorescence, higher = more signal, called active from +8 up or from −8 down.
A short description of test [18]: JC-1 mitochondrial signal, unstimulated myeloma cells – cell-based, JC-1 fluorescence, RPMI8226, 24 h, 100 nL compound, profiling panel (AID 1169). Note: test concentration not given here. The conditions noted are these: JC-1 mitochondrial potential fluorescence, higher = more signal.
Test [19] in a line: JC-1 mitochondrial signal, unstimulated MM1S myeloma – cell-based, JC-1 fluorescence, 24 h, 100 nL compound, profiling panel (AID 1170). Note: test concentration not given here. The settings on record: MM1S mitochondrial potential, higher = more signal.
The nature of test [20]: resazurin metabolic signal in A549 cells – cell-based, resazurin fluorescence, 24 h, PK04 Diversity Set, profiling panel (AID 1171). Note: test concentration not given here. The conditions noted are these: A549 viability, higher = more signal, called active from +8 up or from −8 down. (Alamar Blue is a resazurin reagent that responds to reducing activity.)

Sequence of NADPH oxidase 4 (Homo sapiens) (Q9NPH5 whole entry, looked up): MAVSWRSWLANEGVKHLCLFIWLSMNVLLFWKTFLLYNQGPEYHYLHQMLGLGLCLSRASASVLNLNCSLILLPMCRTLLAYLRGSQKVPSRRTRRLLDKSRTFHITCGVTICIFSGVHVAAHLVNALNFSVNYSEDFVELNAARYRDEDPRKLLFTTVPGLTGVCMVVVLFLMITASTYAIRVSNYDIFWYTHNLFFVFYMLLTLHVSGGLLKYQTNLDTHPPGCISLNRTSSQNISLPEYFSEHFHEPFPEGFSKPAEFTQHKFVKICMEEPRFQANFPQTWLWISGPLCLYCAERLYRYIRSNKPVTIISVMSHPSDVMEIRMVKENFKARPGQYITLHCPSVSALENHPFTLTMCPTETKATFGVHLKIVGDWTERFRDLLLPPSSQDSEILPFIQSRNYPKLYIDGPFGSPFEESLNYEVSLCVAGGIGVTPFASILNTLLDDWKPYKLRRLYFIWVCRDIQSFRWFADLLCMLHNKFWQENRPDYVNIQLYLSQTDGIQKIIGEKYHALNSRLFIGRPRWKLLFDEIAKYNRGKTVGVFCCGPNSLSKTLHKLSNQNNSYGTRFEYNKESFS
Sequence of NADPH oxidase 5 (Homo sapiens) (Q96PH1 whole entry, looked up): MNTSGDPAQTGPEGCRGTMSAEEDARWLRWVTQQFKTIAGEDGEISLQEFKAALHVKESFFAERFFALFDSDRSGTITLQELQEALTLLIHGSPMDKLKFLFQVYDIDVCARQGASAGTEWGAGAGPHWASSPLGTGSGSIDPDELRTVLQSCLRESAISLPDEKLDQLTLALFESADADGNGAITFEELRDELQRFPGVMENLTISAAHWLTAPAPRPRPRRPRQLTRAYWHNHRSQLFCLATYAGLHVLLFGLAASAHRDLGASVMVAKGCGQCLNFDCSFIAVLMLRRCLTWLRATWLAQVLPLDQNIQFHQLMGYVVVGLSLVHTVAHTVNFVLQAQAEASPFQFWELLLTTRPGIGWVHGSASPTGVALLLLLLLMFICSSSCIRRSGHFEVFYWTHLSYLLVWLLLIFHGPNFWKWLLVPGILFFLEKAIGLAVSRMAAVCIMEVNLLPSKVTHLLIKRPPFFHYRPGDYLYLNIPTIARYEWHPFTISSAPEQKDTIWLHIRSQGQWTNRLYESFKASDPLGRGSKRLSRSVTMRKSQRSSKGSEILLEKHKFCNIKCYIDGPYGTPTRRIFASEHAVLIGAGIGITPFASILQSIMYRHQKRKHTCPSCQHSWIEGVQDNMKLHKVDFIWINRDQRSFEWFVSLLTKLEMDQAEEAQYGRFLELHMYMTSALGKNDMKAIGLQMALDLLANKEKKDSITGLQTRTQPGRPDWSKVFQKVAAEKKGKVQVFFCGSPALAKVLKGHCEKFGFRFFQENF
Sequence of NADPH oxidase 2 (Homo sapiens) (P04839 whole entry, looked up): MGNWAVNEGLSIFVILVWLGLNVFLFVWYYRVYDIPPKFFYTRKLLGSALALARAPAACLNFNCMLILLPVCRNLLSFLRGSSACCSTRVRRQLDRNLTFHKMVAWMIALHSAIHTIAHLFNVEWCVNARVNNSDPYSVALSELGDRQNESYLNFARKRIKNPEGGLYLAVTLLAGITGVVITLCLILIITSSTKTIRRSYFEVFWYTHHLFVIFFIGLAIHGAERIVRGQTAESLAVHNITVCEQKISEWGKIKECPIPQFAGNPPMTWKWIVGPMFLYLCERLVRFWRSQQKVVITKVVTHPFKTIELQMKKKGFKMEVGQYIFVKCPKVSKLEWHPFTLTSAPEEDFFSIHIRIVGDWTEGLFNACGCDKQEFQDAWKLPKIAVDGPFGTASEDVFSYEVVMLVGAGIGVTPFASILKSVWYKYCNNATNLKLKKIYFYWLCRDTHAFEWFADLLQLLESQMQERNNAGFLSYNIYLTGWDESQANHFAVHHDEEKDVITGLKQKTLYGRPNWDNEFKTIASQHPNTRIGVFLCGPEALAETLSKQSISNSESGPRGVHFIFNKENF

Consider `COc1ccc([Si](C)(C)[C@@H]2[C@@H](CCO)O[C@]3(C(=O)N(Cc4ccccc4)c4ccccc43)[C@H]2C)cc1`, for which the z-score in [1] was 1.25 (inactive); in test [3], 1.13 (inactive); in [4], 0.81 (inactive); in test [5], 0.117 (inactive); in test [6] it was 0.353 (inactive); in [7], 0.779. Moreover, the z-score was 1.57 (inactive) in [8]; -0.523 (inactive) in [9]; 1.84 in test [10]; -0.617 in test [11]; 0.725 in test [12]; -0.495 in [13]. Further, the z-score in test [14] is -1.22; in [15], -2.05; in test [16], 2.34; in test [17], 0.358 (inactive); in test [18] it was -0.181; in [19], 0.849. Moreover, the z-score in test [20] is -1.69 (inactive). Further, the composite z-score in test [2] is -0.0143.
Regarding `CCN1C(C)=C(C(=O)OC)[C@@H](c2ccccc2)N2C(=O)[C@](O)(C(=O)OC)[C@@H](c3ccccc3)C(C(C)=O)=C12`, the z-score is -0.461 (inactive) in [1]; 2.31 (inactive) in [3]; 0.414 (inactive) in [4]; 0.291 (inactive) in test [5]; 0.0714 (inactive) in [6]; 3.95 in test [7]. Besides, the z-score is -0.211 (inactive) in [8]; -0.585 (inactive) in [9]; 1.35 in test [10]; 0.158 in test [11]; 2.15 in test [12]; -0.473 in test [13]. The z-score in test [14] is 0.244; in [15], -0.918; in test [16], 1.35; in test [17] it was 0.982 (inactive); in test [18], 0.195; in test [19], -0.14. Moreover, the z-score in test [20] was -0.468 (inactive). In [2], this compound came in with a composite z-score of -0.0111.
As for `COC(=O)C[C@H]1O[C@]2(C(=O)N(C)c3ccccc32)[C@@H](C)[C@@H]1[Si](C)(C)c1ccc(OC)cc1`, the z-score in test [1] is 2.42 (inactive); in test [3] it was 2.79 (inactive); in test [4] it was -1.17 (inactive); in test [5], -0.168 (inactive); in test [6], -2.34 (inactive); in test [7], 1.11. Further, the z-score is 0.0822 (inactive) in [8]; 0.345 (inactive) in [9]; -0.451 in [10]; -0.437 in test [11]; 2.54 in test [12]; -0.125 in test [13]. The z-score was -0.128 in test [14]; -2.98 in test [15]; 0.441 in test [16]; 1.24 (inactive) in [17]; -0.636 in test [18]; 1.05 in [19]. Also, the z-score in test [20] is -0.767 (inactive). For the same compound, in test [2], the composite z-score was -0.139.
Regarding `CC(C)N1CC=CC23O[C@@H]4/C=C\CCCOC(=O)C4[C@H]2C(=O)N(CCO)[C@@H]3C1=O` (stereo not given in full), the z-score in test [1] is 3.41 (inactive); in [3], 2.92 (inactive); in test [4], 0.236 (inactive); in [5], 0.716 (inactive); in test [6] it was -0.806 (inactive); in [7], 0.54. In addition, the z-score in test [8] is 1.23 (inactive); in test [9] it was 0.375 (inactive); in test [10], 1.84; in [11], 1.63; in [12] it was 0.472; in test [13], 0.499. Besides, the z-score was 1.37 in [14]; 0.629 in [15]; 1.42 in [16]; 2.1 (inactive) in [17]; -0.442 in [18]; 0.776 in test [19]. Besides, in test [20], the z-score is 1.39 (inactive). The compound further returned a composite z-score in test [2] of -0.0518.
Consider `C[C@H]1C2[C@H](Cc3ccccc3)NC(=O)[C@]23C(=O)N[C@H](Cc2ccccc2)C(=O)N[C@@H](Cc2ccccc2)C(=O)NC/C=C\C/C=C/C3[C@@H]2O[C@]12C` (stereo not given in full), for which the z-score was 0.839 (inactive) in test [1]; 3.27 (inactive) in [3]; 0.358 (inactive) in test [4]; -0.0925 (inactive) in test [5]; 0.0094 (inactive) in [6]; 0.654 in test [7]. Further, the z-score is 0.453 (inactive) in test [8]; 1.1 (inactive) in test [9]; 1.26 in test [10]; 0.373 in test [11]; 0.353 in test [12]; 0.0599 in [13]. The z-score is -0.442 in test [14]; -1.35 in test [15]; 1.24 in [16]; 0.4 (inactive) in test [17]; -0.52 in [18]; 0.29 in test [19]. Moreover, the z-score in test [20] is 0.276 (inactive). For the same compound, the composite z-score in test [2] stood at 0.305.
Consider `C=CC[C@]1(C(=O)N2CCCCC2)N=C(c2ccc(OCCCO)cc2)O[C@H]1c1ccccc1N=[N+]=[N-]`, for which the z-score in test [1] is 0.297 (inactive); in test [3] it was 35.8 (active); in [4], 31.6 (active); in [5] it was 4.43 (inactive); in [6], 8.93 (active); in [7], 0.0944. The z-score in test [8] was -1.88 (inactive); in test [9] it was 0.898 (inactive); in test [10], -0.971; in test [11], -0.871; in test [12], 1.65; in test [13] it was -0.715. Also, the z-score in [14] was -1.56; in [15] it was -2.55; in [16] it was 0.654; in test [17], 0.866 (inactive); in test [18] it was -1.17; in [19], -0.511. Besides, in [20], the z-score was -1.19 (inactive). This compound also returned a composite z-score in [2] of 0.707.
On to `C=CCNC(=O)[C@H]1[C@@H]2C(=O)O[C@@H](c3ccccc3)[C@@H](c3ccccc3)N2[C@@H](c2ccccc2OCCO)[C@]12C(=O)N(C(=O)OCCOC)c1ccc(C#CCC(C(=O)OC)C(=O)OC)cc12`, for which the z-score in test [1] is 2.88 (inactive); in test [3], 2.93 (inactive); in test [4] it was -0.183 (inactive); in [5], 0.824 (inactive); in test [6], -2.13 (inactive); in [7] it was 2.23. Also, the z-score was 0.819 (inactive) in [8]; 0.0202 (inactive) in [9]; 0.521 in [10]; 0.208 in test [11]; 2.2 in test [12]; 0.128 in test [13]. For the same compound, the z-score is -2.95 in test [14]; -3.66 in test [15]; 0.348 in test [16]; 1.54 (inactive) in test [17]; -1.02 in test [18]; -1.35 in [19]. Besides, the z-score in [20] is -0.131 (inactive). This compound yielded a composite z-score in test [2] of 0.042.
With `COCCOC(=O)N1C(=O)[C@@]2(c3cc(C#CC4=CCCCC4)ccc31)[C@H](C(=O)NC[C@H](O)c1ccccc1)[C@H]1C(=O)O[C@H](c3ccccc3)[C@H](c3ccccc3)N1[C@@H]2c1ccc(OCCO)cc1`, the z-score is -0.999 (inactive) in test [1]; 3.71 (inactive) in [3]; 2.15 (inactive) in test [4]; -0.681 (inactive) in test [5]; 1.05 (inactive) in test [6]; 0.0766 in [7]. The z-score in test [8] is 1.54 (inactive); in test [9], 1.17 (inactive); in test [10], 1.59; in [11] it was -0.602; in test [12], -0.39; in test [13] it was -0.199. The z-score in [14] is -1.89; in test [15], -1.63; in test [16], -1.92; in test [17], 0.449 (inactive); in test [18], -0.704; in test [19], -1.65. Besides, the z-score in [20] is -0.355 (inactive). In addition, the composite z-score in [2] turned out to be 0.197.
